Cdc25B inh = inhibitors of human Cdc25B phosphatase. 0.1% of 65,000 active. inhibition, %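 (compounds tested at 10 µM final in the well)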. recombinant Cdc25B, OMFP fluorescence Ex485/Em525; in the data active = inhibition above about 50%
Target sequence (P30305 whole entry, looked up): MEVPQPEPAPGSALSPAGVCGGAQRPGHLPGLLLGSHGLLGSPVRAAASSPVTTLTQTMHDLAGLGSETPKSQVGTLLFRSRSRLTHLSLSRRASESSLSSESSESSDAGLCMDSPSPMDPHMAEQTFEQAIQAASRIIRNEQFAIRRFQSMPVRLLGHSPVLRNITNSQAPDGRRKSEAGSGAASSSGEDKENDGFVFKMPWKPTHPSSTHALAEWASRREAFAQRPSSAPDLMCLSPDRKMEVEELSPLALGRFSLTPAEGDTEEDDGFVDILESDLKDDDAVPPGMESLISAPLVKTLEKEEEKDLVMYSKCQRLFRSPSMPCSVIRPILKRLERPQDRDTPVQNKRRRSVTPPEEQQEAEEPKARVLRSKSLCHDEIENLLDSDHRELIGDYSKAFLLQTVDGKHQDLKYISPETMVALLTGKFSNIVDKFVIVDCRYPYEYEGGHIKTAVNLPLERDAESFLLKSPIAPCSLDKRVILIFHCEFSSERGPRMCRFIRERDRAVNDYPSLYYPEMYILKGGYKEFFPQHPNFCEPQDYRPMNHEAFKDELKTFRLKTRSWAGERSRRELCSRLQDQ
SKBR3 24h inh = SK-BR-3 proliferation inhibitors; SK-BR-3 viability, CellTiter-Glo ATP luminescence, 24 h; hits give low values; viability, % at 10 µM; 0.47% of 41,000 active; AID 847;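 active = viability at or below the median of all test compounds minus 3 SD, in both replicates if run twice, cut at about 45% in these data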
MKP-1 inh = human dual specificity phosphatase 1 inhibition; P28562; inhibition, %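 (compounds tested at a single concentration somewhere between 10 and 100 µM)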; 0.15% of 65,000 active; recombinant MKP-1, OMFP hydrolysis fluorescence;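 active = inhibition above about 50%, limit read from the data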
Jurkat viability = cytotoxicity toward Jurkat cells; Jurkat E6.1 viability, ATP luminescence, 48 h; inhibition, % at 4 µM; 1.2% of 56,000 active; AID 463;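 active = inhibition above the mean inhibition of all tested compounds plus 3 SD, cut at about 28% in these data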
Htt clearance = mutant huntingtin protein clearance. HeLa Exon1htt(103Q)mCFP, aggregate imaging; zero = plate's median compound well. inhibition, % at 1.5 µM. 0.42% of 47,000 active;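 active = inhibition of aggregate fluorescence above about 70%, also judged a hit by eye on the cell image, limit read from the data, passing the limit was not always enough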;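 also: cells exposed to compound for three days before fixation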
Large screens that a line does not name were inactive. A selection: hits, their analogues and other compounds. The true share with any hit is near 1.6%.

CNC(=O)C1CCCN1S(=O)(=O)c1ccc(OC)cc1 (stereo not drawn)	none
CCOC(=O)C1CCN(C(=O)c2cc3c(-c4ccc(OC)c(OC)c4)nn(C)c3s2)CC1	none (no result: SKBR3 24h inh)
COC(=O)c1ccccc1NC(=O)Cn1c(-c2nonc2N)nc2ccccc21	Jurkat viability 61.1
O=C(CSc1nnc(-c2ccccc2)n1Cc1ccco1)Nc1ccc(S(=O)(=O)N2CCCC2)cc1	Htt clearance 83.8 (no result: Cdc25B inh, SKBR3 24h inh, MKP-1 inh, Jurkat viability)
CC1CCN(Cc2nc3c(c(=O)n(C)c(=O)n3C)n2CCN2CCOCC2)CC1	none (no result: Jurkat viability, Htt clearance)
Cc1ccc(C(=O)C(OC(=O)CNS(=O)(=O)c2ccccc2)c2ccccc2)cc1 (stereo not drawn)	none (no result: Cdc25B inh, SKBR3 24h inh, MKP-1 inh, Jurkat viability)
N#Cc1c(NC(=O)CCC(=O)O)sc2c1CCCC2	none (no result: Jurkat viability, Htt clearance)
O=c1c2cc(N3CCOCC3)ccc2[nH]c(=S)n1Cc1cccc(Cl)c1	none (no result: Cdc25B inh, SKBR3 24h inh, MKP-1 inh, Jurkat viability)
COc1ccc(CNC(=O)C2CCCN2S(=O)(=O)c2ccc(S(=O)(=O)N(C)C)cc2)cc1 (stereo not drawn)	SKBR3 24h inh 33.5 (no result: Htt clearance)
COC(=O)C1=C(N)Oc2cc(N(C)C)ccc2C1c1ccccc1OC (stereo not drawn)	Jurkat viability 74.9 (no result: SKBR3 24h inh, Htt clearance)
COc1ccc(COC(=O)C2=C(C)NC(=O)NC2c2ccc(O)c(OC)c2)cc1 (stereo not drawn)	none
COc1ccc(-n2c(SCC(=O)N3CCCC3)nc3c([nH]c4ccccc43)c2=O)cc1	MKP-1 inh 54.2 (no result: SKBR3 24h inh, Htt clearance)
O=C1CCCN1c1ccc(S(=O)(=O)Nc2ccc3c(c2)OCCO3)cc1	Jurkat viability 82.0 (no result: Htt clearance)
CC(C)c1cc(C(=O)Nc2sc3c(c2C#N)CCC3)no1	Jurkat viability 68.8
Cc1cc(NC(=O)CSc2nc(CCC3CCCC3)nc3ccccc23)no1	Htt clearance 84.3
CCn1c2ccccc2c2cc(NC(=O)CSc3nnc(-c4ccccc4OC)n3N)ccc21	Htt clearance 75.7
CC(C)(C)n1ncc2c(=O)n(CC(=O)NCc3ccc(F)cc3)cnc21	Jurkat viability 54.5 (no result: SKBR3 24h inh)
Cc1ccc(N2C(=O)CC3(CC4C=CC3C4)C2=O)cc1 (stereo not drawn)	none (no result: Jurkat viability)
CCn1nnnc1SCC(=O)c1cc(OC)ccc1OC	none (no result: Htt clearance)
CC1=C(C(=O)OCc2ccc3c(c2)OCO3)C(c2ccc(F)cc2)NC(=O)N1 (stereo not drawn)	Jurkat viability 83.5
Cn1cccc1Cc1nnc(SCC(=O)Nc2ccc3c(c2)OCCO3)n1CCc1ccccc1	none (no result: SKBR3 24h inh, Htt clearance)
Cc1cccc(S(=O)(=O)c2c(N)n(Cc3ccco3)c3nc4ccccc4nc23)c1	none (no result: Htt clearance)
CCc1ccc(CCC(=O)Nc2sc3c(c2C#N)CCCC3)o1	Jurkat viability 89.0
Cc1cc2c(cc(C(=O)NCc3cccnc3)n2Cc2ccc(Cl)cc2)o1	none (no result: SKBR3 24h inh, Htt clearance)
O=S(=O)(Nc1ccc2c(c1)OCCO2)c1ccc(F)cc1	none (no result: Cdc25B inh, SKBR3 24h inh, MKP-1 inh, Jurkat viability)
CC(C)(C)C(=O)NC1CCN(C(=O)N2CCCC2)CC1	Htt clearance 99.2 (no result: SKBR3 24h inh)
CCOC(=O)C1=C(C)NC(=O)NC1c1ccc2c(c1)OCCO2 (stereo not drawn)	none
CC1=C(C(=O)OCc2ccc3c(c2)OCO3)C(c2ccc(Cl)cc2)NC(=O)N1 (stereo not drawn)	Jurkat viability 77.7 (no result: Htt clearance)
CCOC(=O)C1CCCN(C(=O)c2cc3c(-c4cccc(OC)c4)nn(C)c3s2)C1 (stereo not drawn)	Jurkat viability 79.1 (no result: SKBR3 24h inh, Htt clearance)
CCn1c2ccccc2c2cc(NC(=O)CSc3nnc(-c4ccc(OC)c(OC)c4)n3N)ccc21	none (no result: Cdc25B inh, SKBR3 24h inh, MKP-1 inh, Jurkat viability)
CCOc1cccc(N2C(=O)CC(NCc3ccc(S(N)(=O)=O)cc3)C2=O)c1 (stereo not drawn)	none
Nc1nonc1-c1nc2ccccc2n1CC(=O)O	none (no result: Cdc25B inh, SKBR3 24h inh, MKP-1 inh, Jurkat viability)
O=C(Nc1ccccc1F)N(CCCN1CCOCC1)Cc1cc2cc3c(cc2[nH]c1=O)OCCO3	none
Cc1cccc(NC(=O)CSc2nnc(-c3ccc(S(=O)(=O)N4CCCC4)cc3)o2)c1	none
O=C1CC(C(=O)Nc2nccs2)C(c2ccccc2)O1 (stereo not drawn)	none (no result: Cdc25B inh, MKP-1 inh, Jurkat viability, Htt clearance)
c1coc(-c2nn3c(Cn4nnc5ccccc54)nnc3s2)c1	none
Nc1c(S(=O)(=O)c2cccc(Cl)c2)c2nc3ccccc3nc2n1/N=C/c1ccc(O)c(O)c1	SKBR3 24h inh 2.7 (no result: Htt clearance)
O=c1c2cc(N3CCOCC3)ccc2[nH]c(=S)n1Cc1ccco1	MKP-1 inh 81.4 (no result: SKBR3 24h inh, Jurkat viability, Htt clearance)
CC(C)(C)n1ncc2c(=O)n(CC(=O)NCc3ccco3)cnc21	none (no result: SKBR3 24h inh)
Cc1ccc(NC(=O)CSc2nnc(-c3ccc(S(=O)(=O)N4CCCC4)cc3)o2)cc1C	MKP-1 inh 53.2 (no result: SKBR3 24h inh, Htt clearance)
O=C(CSc1nc2c([nH]c3ccccc32)c(=O)n1-c1ccccc1)N1CCOCC1	none (no result: SKBR3 24h inh, Htt clearance)
Cc1nn(-c2ccccc2)c(C)c1NS(=O)(=O)c1ccccc1	none
COc1ccc(N=CC2=C(Nc3ccc(OC)cc3)c3c(C)nn(-c4ccccn4)c3CC2)cc1	none (no result: Cdc25B inh, SKBR3 24h inh, MKP-1 inh, Jurkat viability)
